Structures are written as SMILES. Hit rate of the full screen: of about 69,000 compounds, about 8,600 (12%) showed an effect of 50% or more. Many of the other results were omitted from the sample, so strong results are more common in it than they were.

The assay has as its system Plasmodium berghei. Briefly: Screen against P. berghei liver stage (PbLuc), transformed with Luciferase, at 10uM. Type of assay: functional, HepG2. The settings on record: tested at 10 uM.
For `OC1(CNCCCN2CCCc3ccccc32)CNCCOC1` (centres undefined), the INHIBITION is listed as 45.9%.
For the molecule `CCC[C@H]1CN(Cc2ccc3c(c2)OCCO3)C[C@@H]1NC(=O)COC`, the INHIBITION was found to be 37.6%.
Consider `COc1cc(N2C[C@@H]3COC[C@]3(COc3cccnc3)C2)ncn1`, for which the INHIBITION is listed as 42.1%.
The value for `Cc1nnc(NC(=O)CN2CCCC2c2c(C)nn(C)c2C)s1` (centres undefined) was -24.2%; that for `c1ccc(-n2ccc(CN3CCCC(Cn4cncn4)C3)n2)cc1` (centres undefined) was 15.3%; that for `O=C(C1CCC1)N1CCc2onc(Cn3cccn3)c2C1` was 24.5%.
The value for `CC(CN1CCCC1=O)NC(=O)c1cc(Cl)c2c(c1)OCO2` (centres undefined) was 38.5%.
In the case of `CCOc1ccccc1CNC(=O)N1CCC(n2cncn2)CC1`, the INHIBITION was 63.5%.
Regarding `CC(C)CN1CCCC12CCN(c1nncs1)C2` (centres undefined), the INHIBITION is 37.8%.
With `O=C(c1ccc(F)cc1)N1CC[C@H]2[C@H]1CCN2CC1CC1` the figure was -12.2%; with `CCn1nc(C)c2nn(CC(=O)NC3CCSCC3)cc21`, 25.4%; with `CN(CCn1ccc2ccccc21)C(=O)Cc1n[nH]c(=O)[nH]1`, 5.38%.
With `COc1cccc(C(CO)NC(=O)NC(C)C)c1` (centres undefined), the INHIBITION stood at 91.1%.
With `Cc1noc([C@@H]2CCO[C@@H]3CCN(Cc4ccc(C)s4)C[C@@H]32)n1` the figure was 53.2%; with `CC[C@@H]1N(Cc2nccs2)CCC[C@]12CCC(=O)N2C`, -27%.
`NC(=O)c1ccc(CN2CCCC(N3CCCCCC3)C2)cc1` (centres undefined): the INHIBITION is 22%.
With `Cc1cnn(CC2CCCN2C(=O)Cc2c(C)noc2C)c1` (centres undefined) the figure was 29.4%.
The value for `CC(C)NC(=O)O[C@H]1COCCN(c2nc3ccccc3s2)C1` was -1.12%; that for `c1cncc(-c2ccc3c(c2)C2(CCNCC2)CC3)c1` was 27.5%.
As for `O=C(NCCc1noc(C2CCCO2)n1)c1cn2ccsc2n1` (centres undefined), the INHIBITION came out at 39.9%.
With `Cn1ncc(C(=O)O)c1C(=O)Nc1nc2ccc(Br)cc2s1` the figure was 6.27%.
The value for `CCn1c(CC2CCN(S(=O)(=O)Cc3ccccc3)CC2)nn(C)c1=O` was -28.1%.
With `O=C(CC1CC1)N1CCC2(COCc3cnc(-c4ccccc4)nc32)C1` (centres undefined) the figure was -21.1%.
In the case of `CS(=O)(=O)CCCN(CCc1cccc(F)c1)C1CC1`, the INHIBITION is -22.3%.
With `CCn1cnnc1C1CCN(C(=O)COc2ccccc2OC)CC1` the figure was -41.6%; with `Cc1ccc(NC2CCN(C(=O)Cc3c(C)noc3C)CC2)nn1`, 28.38%; with `CCc1nccn1CCC(=O)N1CCN(c2ccccc2C)CC1C` (centres undefined), 66.7%.
For `O=C(CCN1CCCC(CO)(CC2CC2)C1)NC1CCCCC1` (centres undefined), the INHIBITION was 34.5%.
With `COc1c(Cl)cc(Cl)cc1CN1CCC(C(N)=O)C1` (centres undefined) the figure was -11.3%; with `O=C(c1cnccn1)N1CCOC2(CCCN(c3ncccc3F)C2)C1` (centres undefined), 39.5%; with `COCCNC(=O)c1cc2c(c3ccccc3n2C)n1C(=O)N(C)C`, 36.9%.
With `CCCn1nc2c(cc1=O)CN(C(C)C(=O)Nc1nccs1)CC2` (centres undefined) the figure was 29.4%; with `CS(=O)(=O)c1cncnc1C1CCCN(C(=O)Nc2ccc(F)cc2)C1` (centres undefined), -18.555%; with `CCN(CCO)C[C@@H]1CN(C(=O)c2sc3ccccc3c2C)C[C@@H]1CO`, 47.6%.
Turning to `COc1cc(N2C[C@@H]3COC[C@]3(COCc3cccc(C)n3)C2)ncn1`, the INHIBITION was 63.7%.
On to `Cn1cc(CNCC2Cn3nnc(-c4ccccc4)c3CO2)cn1` (centres undefined), for which the INHIBITION came to 62%.
Take `Cc1cc(CNc2ccc(C(F)(F)F)cc2)no1`: the INHIBITION is recorded as 30.4%.
On to `CCc1nc2n(n1)CC(NCc1nc(-c3ccccn3)no1)CC2` (centres undefined), for which the INHIBITION was 4.45%.
With `CCc1noc(CN2CCN(C(=O)Cc3ccc(F)cc3)CC2)n1` the figure was 52.4%; with `Cc1ccc(CN2Cc3nccn3CC(Cn3cccn3)C2)s1` (centres undefined), 45.7%.
For `CCOC(=O)[C@H]1CNC[C@@H]1C(=O)OCC`, the INHIBITION amounted to 0.868%.
For `Cn1cc(C(=O)N2CCCC(c3ccncc3)C2)cn1` (centres undefined), the INHIBITION is on record as -16.5%.
The value for `O=C(NCCc1cc(F)ccc1F)NCC(O)C1CC1` (centres undefined) was 14.9%.
As for `COCCc1noc(CN(C)c2nc(C)cc(C)n2)n1`, the INHIBITION amounted to 47.6%.
As to `O=C1NC2(Cc3ccccc31)CN(CC1CCOCC1)C2`, the INHIBITION is given as 35%.
With `O=C(NCC1CC1)C1CSCN1S(=O)(=O)c1ccccc1F` (centres undefined) the figure was 26.6%; with `CNc1cc(CCNC(=O)C2CCCC2)nc(-c2ccccn2)n1`, -9.34%.
For the molecule `O=C(c1cccnc1)N1CCOCC2(CCN(c3ncccn3)C2)C1` (centres undefined), the INHIBITION is listed as -62.6%.
The value for `CC(C)=CCN1CCN(C(=O)c2cc(C(C)C)no2)[C@H]2CS(=O)(=O)C[C@H]21` was -7.25%; that for `COC(=O)CC1CCCCN1CC(=O)Nc1ccc(F)cc1Cl` (centres undefined) was 62.4%.
For the molecule `CCS(=O)(=O)N1CC[C@@H]2[C@H](CC1)N(Cc1cccnc1)CCS2(=O)=O`, the INHIBITION is recorded as 5.56%.
The value for `CCS(=O)(=O)N1CCCC2(CCCN2C(=O)c2cn(C)cn2)C1` (centres undefined) was 61.9%; that for `c1cc(-c2ccc3c(c2)CCC32CCN(c3nncs3)CC2)ccn1` was 62.8%.
`CC(=O)N1N=C(c2ccco2)OC1C(=O)NCCc1ccc(F)cc1` (centres undefined): the INHIBITION is recorded as -50.8%.

For the origin of these results see ChEMBL document CHEMBL4513216, “Probing the Open Global Health Chemical Diversity Library for Multistage-Active Starting Points for Next-Generation Antimalarials” (ACS Infect Dis, 2020).
